Test results: the supplement of paper PMC6555819

Legend:
Assay in all cases: PBM binding z-score (relative to random genomic background probes); higher = stronger binding; sequences stand for … in GC…GCGATTGACAGCGTAGAATGAAGG
[1] = system: FXR:RXRa (NR concentration 270 nM, RXRa partner concentration 90 nM)
How it was run: (§1)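 Scanned fluorescence from custom Agilent 4×180K protein-binding microarrays was regression-normalized. Binding z-scores use random background probes as reference. Ligand-free nuclear receptor dimers were incubated on the arrays for 1 h and detected with antibodies against each partner (one per run).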

[2] = system: LXRa:RXRa (NR concentration 270 nM, RXRa partner concentration 90 nM)
How it was run: as §1

[3] = system: LXRa homodimer (NR concentration 270 nM)
How it was run: as §1

[4] = system: LXRb:RXRa (NR concentration 270 nM, RXRa partner concentration 90 nM)
How it was run: as §1

[5] = system: LXRb homodimer (NR concentration 270 nM)
How it was run: as §1

[6] = system: PPARa:RXRa (NR concentration 270 nM, RXRa partner concentration 90 nM)
How it was run: as §1

[7] = system: PPARg:RXRa 270nM:90nM, anti-RXR (NR concentration 270 nM, RXRa partner concentration 90 nM)
How it was run: as §1

[8] = system: PPARg:RXRa 30nM:10nM, anti-RXR (NR concentration 30 nM, RXRa partner concentration 10 nM)
How it was run: as §1

[9] = system: PPARg:RXRa 90nM:30nM, anti-RXR (NR concentration 90 nM, RXRa partner concentration 30 nM)
How it was run: as §1

[10] = system: PPARg:RXRa DBDmut IVT, anti-RXR (DBD mutation: RXRa K156A/R161A, NR concentration 270 nM, RXRa partner concentration 90 nM)
How it was run: as §1

[11] = system: PPARg:RXRa IVT, anti-PPARg (NR concentration 270 nM, RXRa partner concentration 90 nM)
How it was run: as §1

[12] = system: PPARg DBDmut:RXRa IVT, anti-PPARg (DBD mutation: PPARg1 K132A/R137A, NR concentration 270 nM, RXRa partner concentration 90 nM)
How it was run: as §1

[13] = system: PPARg DBDmut IVT, anti-PPARg (DBD mutation: PPARg1 K132A/R137A, NR concentration 270 nM)
How it was run: as §1

[14] = system: PPARg homodimer (NR concentration 180 nM)
How it was run: as §1

[15] = system: PXR:RXRa (NR concentration 270 nM, RXRa partner concentration 90 nM)
How it was run: as §1

[16] = system: PXR homodimer (NR concentration 270 nM)
How it was run: as §1

[17] = system: RARa:RXR (NR concentration 270 nM, RXRa partner concentration 90 nM)
How it was run: as §1

[18] = system: RARa homodimer (NR concentration 270 nM)
How it was run: as §1

[19] = system: RARb:RXRa (NR concentration 270 nM, RXRa partner concentration 90 nM)
How it was run: as §1

Sequence	PBM binding z-score [1]	PBM binding z-score [2]	PBM binding z-score [3]	PBM binding z-score [4]	PBM binding z-score [5]	PBM binding z-score [6]	PBM binding z-score [7]	PBM binding z-score [8]	PBM binding z-score [9]	PBM binding z-score [10]	PBM binding z-score [11]	PBM binding z-score [12]	PBM binding z-score [13]	PBM binding z-score [14]	PBM binding z-score [15]	PBM binding z-score [16]	PBM binding z-score [17]	PBM binding z-score [18]	PBM binding z-score [19]
ATCGAAAGGTCGAAGGTGAGTACACCCACCCGAA	4.49	3.49	0.413	2.92	0.705	4.68	4.86	2.04	3.87	0.019	2.74	1.5	0.329	1.98	3.49	0.469	4.08	1.18	3.9
CAAAGTAGGTCACGAAAGGTCAAAGTCGAATGAC	7.64	8.17	8.05	7.39	2.7	6.63	8.58	7.11	8.91	8.95	9.16	2.49	0.871	5.21	7.05	2.22	7.43	4.05	5.68
CAAACTAGGTCAAAGGTCAAAGACGAGCCAACCA	8.68	7.43	5.15	7.3	2.82	7.71	11.5	15.4	14.3	8.8	9.63	6.19	7.03	8.08	7.17	1.87	9.19	4.59	5.96
TTACCAAGGTAAAAGGTCGTTGATGCACGCCTTG	2.52	2.49	0.274	2.25	0.0385	4.46	6.8	5.65	6.87	0.76	3.59	0.399	0.573	1.67	3.07	0.505	4.08	0.101	2.28
GGAACTAGGGCAAAGTTGATAGCATCTGTCGACG	-0.124	-0.2	-0.596	0.16	-0.519	5.37	8.84	8.63	9.67	7.94	7.8	3.88	2.6	2.98	-0.217	-0.423	0.0303	-0.192	1.48
CAAACTAGGTCAAAGGTCAACGTCGAGCCAACCA	8.3	7.18	5.23	7.01	2.37	7.5	11.3	13.9	14.4	8.88	9.1	3.12	5.08	10.7	7.11	1.82	9.16	5.04	5.88
CCAGACAGGTGAAAGGTAACTCCGTCTGGTACGC	0.568	0.648	-0.506	0.857	-0.698	3.32	5.65	3.94	5.52	1.67	2.94	-0.44	-0.311	1.15	0.836	-0.734	1.5	0.043	1.23
